Activity calls are given as the source filed them.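 The calls were made as follows: active = cell killing with a fitted half-maximal concentration no more than twice the top valid dose used; inconclusive = flat curve with a moderate signal drop, or poor fit; inactive = the rest.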
experiment: HepG2 cell cytotoxicity, dose response, cytotoxicity control, plate reader, dry powder, set 7 (AID 743313); details: HepG2 viability, ATP luminescence (CellTiter-Glo), 72 h; series mostly up to 26 µM

Structure (SMILES) | outcome
Cc1ccc(OCCn2c(=S)[nH]c3ccccc32)cc1 | inactive
S=c1[nH]c2cccc(Cl)c2n1CCOc1ccccc1 | inactive
CSc1nc2ccccc2n1CCOc1cc(C)ccc1C(C)C | inactive
Cc1ccc(C(C)C)c(OCCn2c(=S)[nH]c3cccc(Cl)c32)c1 | inactive
Cc1ccc(C(C)C)c(OCCn2c(=S)[nH]c3ccccc32)c1 | inactive
Cc1ccc(C(C)C)c(OCCn2c(=S)[nH]c3c(C)cccc32)c1 | inactive
Cc1ccc(OCCn2c(=S)[nH]c3ccccc32)c(C)c1 | inactive
CC(C)(C)c1ccccc1OCCn1c(=S)[nH]c2ccccc21 | inactive
CC(C)c1ccccc1NCCn1c(=S)[nH]c2ccccc21 | inactive
Cc1cccc(OCCn2c(=S)[nH]c3ccccc32)c1C | inactive
COCc1nc2ccccc2n1CCOc1ccc(C(C)(C)C)cc1 | inactive
Cc1ccc(OCCn2cnc3ccccc32)cc1 | inactive
S=c1[nH]c2cc(Cl)ccc2n1CCOc1ccccc1 | inactive
CC(C)c1ccc(OCCn2c(=S)[nH]c3ccccc32)cc1 | inactive
Cc1cccc(OCCn2c(=S)[nH]c3cc(C(F)(F)F)ccc32)c1 | inactive
CC(C)c1ccccc1OCCn1c(=S)[nH]c2ccccc21 | inactive
Cc1ccc(C(C)C)c(OCCn2c(=S)[nH]c3ccc(Cl)cc32)c1 | inactive
Cc1ccc(C(C)C)c(OCCn2c(CO)nc3ccccc32)c1 | inactive
Cc1ccc(OCCn2c(C)nc3ccccc32)cc1 | inactive
Cc1ccc2c(c1)[nH]c(=S)n2CCOc1ccccc1 | inactive

— PubChem BioAssay AID743313 (Broad Institute, 2014)
